Source: PubChem
Sampled rows, rich in hits. Any-hit rate of the full collection: about 2.4%.
AmpC inh det – AmpC beta-lactamase inhibition, detergent assay; P00811; purified AmpC, nitrocefin hydrolysis with detergent; Potency, µM (series often up to 28.7 µM); 71,000 compounds, 0.09% hits; active = well fitted curve in the direction sought with a large enough effect; inconclusive = small, poorly fitted or top-dose-only effect
Target sequence (P00811 whole entry, looked up): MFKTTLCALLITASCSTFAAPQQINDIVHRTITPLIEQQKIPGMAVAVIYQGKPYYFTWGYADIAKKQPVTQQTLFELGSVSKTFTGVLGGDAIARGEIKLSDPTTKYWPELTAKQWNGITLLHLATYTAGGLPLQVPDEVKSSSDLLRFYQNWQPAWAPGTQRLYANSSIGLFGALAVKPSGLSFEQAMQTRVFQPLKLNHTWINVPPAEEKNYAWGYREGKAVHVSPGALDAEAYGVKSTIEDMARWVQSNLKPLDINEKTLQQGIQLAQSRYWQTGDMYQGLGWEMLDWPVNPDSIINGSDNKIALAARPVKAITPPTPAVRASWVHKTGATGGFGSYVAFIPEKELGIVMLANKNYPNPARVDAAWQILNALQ
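E. coli AmpC (5.3 nM) in 20 mM phosphate pH 7.0 with 0.01% Triton X-100, preincubated 15 min RT with compound; nitrocefin (2 uL of 800 uM stock) hydrolysis followed by 480 nm absorbance every 20 s over 4 min.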
Anthrax LT inh – blocks cellular internalization of anthrax lethal toxin; Cells, anthrax lethal toxin internalization, FRET ratio (460/530); Potency, µM (doses to about 40 µM), actives largely listed as inhibitors; 70,000 compounds, 0.67% hits; AID 912; also: nearly all actives have a fitted effect of over 50% in size
AmpC nodet inh – AmpC beta-lactamase inhibition, detergent-free assay; AmpC nitrocefin hydrolysis, absorbance 480 nm, no detergent; Potency, µM (titrated, usually from 28.7 µM); AID 585; 71,000 compounds, 1.8% hits; P00811
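AmpC, 20 mM phosphate pH 7.0; 15 min cpd preinc, RT; start with nitrocefin (800 uM stock); A480 kinetic read, 20 s intervals, 4 min. No-enzyme wells = negative control.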
Prx2 Sm inh – Schistosoma mansoni Prx2 inhibition; S. mansoni Prx2 activity coupled to TGR/GSH (TGR is thioredoxin glutathione reductase), NADPH fluorescence loss, qHTS; Potency, µM; 65,000 compounds, 0.07% hits; AID 448
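qHTS, coupled TGR/Prx2 format; 15 min compound preincubation at RT; reaction started with H2O2 (2.5 mM aliquot); kinetic NADPH fluorescence decrease, ex 365/em 450 nm.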
Each line names hits and unclear results; the compound was inactive in the other large screens; [ ] = dose if it differs, or a comment. Unless noted, calls follow the shape of the full dose curve.

CC(=O)N1CCN(c2ccc(NC(=O)c3ccc(C(C)(C)C)cc3)cc2)CC1	Anthrax LT inh 10µM
CC(C)C(NS(=O)(=O)c1ccc2c(c1)oc(=O)n2C)C(=O)N1CCN(c2ccccc2F)CC1 (stereo unspecified)	Anthrax LT inh inconclusive, AmpC nodet inh 3.98µM[single pt active]
CCCCNc1nc(C)nc2c1nc(C)n2CCC	none (no result: Prx2 Sm inh)
COc1cccc(Cn2c(=O)cnc3cnc(Oc4cccc(Cl)c4)nc32)c1	Anthrax LT inh inconclusive
O=Cc1ccc(CO)o1	none (no result: Prx2 Sm inh)
Cc1ccccc1N1C(=O)c2ccccc2C1Nc1cccnc1 (stereo unspecified)	AmpC nodet inh 4µM[single pt active]
Clc1ccccc1CNCC1CCC(CNCc2ccccc2Cl)CC1 (stereo unspecified)	Anthrax LT inh 4µM
CCCCOC(=O)Nc1ccc(S(=O)(=O)Nc2cc(C)nc(C)n2)cc1	Anthrax LT inh inconclusive, AmpC nodet inh 3.16µM[single pt active]
CCc1nnc(NC(=O)CSc2nnc(COc3ccccc3C)o2)s1	AmpC nodet inh 13µM[single pt active]
CCC(C)N(CCNC(=O)CC1Oc2ccccc2NC1=O)C1CCCCC1 (stereo unspecified)	AmpC nodet inh 4µM[single pt active]
CCOC(=O)c1ccc(NC2c3ccccc3C(=O)N2c2cccnc2)cc1 (stereo unspecified)	none
CN(C)CCNC(=O)c1ccc(CS(=O)(=O)c2c(Cl)cccc2Cl)o1	none
COc1ccc(CNC(=O)c2cc(-c3cccc(OC)c3)on2)cc1	Anthrax LT inh inconclusive
Cc1ccsc1-c1nc(CSCC(=O)N2CCN(c3ccccc3)CC2)c(C)o1	Anthrax LT inh 16µM
COc1cccc(Cn2c(=O)cnc3cnc(N(C)C)nc32)c1	Anthrax LT inh inconclusive
CN(CCNC(=O)c1cc2c(=O)n(C)c3ccccc3c2n1C)Cc1ccccc1	Anthrax LT inh 3.2µM
O=C(NCCN1CCCC1)c1ccc(CS(=O)(=O)c2c(Cl)cccc2Cl)o1	AmpC nodet inh 4µM[single pt active]
CC1CCC(C(C)C)C(OC(=O)COC(=O)c2ccc(=O)[nH]c2)C1 (stereo unspecified)	Anthrax LT inh 13µM
NC(=NCCCCCCN=C(N)/N=C(\N)Nc1ccc(Cl)cc1)/N=C(\N)Nc1ccc(Cl)cc1	Anthrax LT inh inconclusive, AmpC nodet inh 2.5µM
Cc1ccc(OCCCC(=O)Nc2ccc(S(=O)(=O)Nc3cc(C)on3)cc2)cc1	AmpC nodet inh 10µM[single pt active]
CO[C@@H]1COC(=O)[C@H](COCc2ccccc2)NC(=O)C/C=C\[C@@H](C)[C@H](OC)COC(=O)[C@@H](C)NC(=O)C/C=C\[C@H]1C	none (no result: AmpC inh det, AmpC nodet inh, Prx2 Sm inh)
COc1cccc(-c2cc(C(=O)NCc3ccc(Cl)cc3)no2)c1	AmpC nodet inh 13µM[single pt active] (no result: Prx2 Sm inh)
CCCSCCCNC(=O)CC1Oc2ccccc2NC1=O (stereo unspecified)	AmpC nodet inh 4µM[single pt active]
C=C(C)C(=O)OC	none (no result: Anthrax LT inh, Prx2 Sm inh)
COc1ccc([C@@H]2CNC(=O)C2)cc1OC1CCCC1	Anthrax LT inh inconclusive
Cn1cc(-c2nc3cncnc3n(CCN)c2=O)c2ccccc21	none
COc1ccc(C(=O)C(CN2CCOCC2)c2ccccc2)cc1F (stereo unspecified)	Anthrax LT inh 16µM
CCOC(=O)c1c(-c2ccc(C)o2)csc1NC(=O)CSc1nnnn1-c1ccccc1	Anthrax LT inh inconclusive, AmpC nodet inh 13µM
Cc1cc(NC(=O)c2cc(-c3ccco3)on2)nn1Cc1ccc(Cl)cc1	AmpC nodet inh 15.8µM
NCCNS(=O)(=O)c1cccc2cnccc12	Anthrax LT inh inconclusive
COc1cccc(-c2cncnc2NCc2ccccc2)c1	AmpC inh det 10µM, Anthrax LT inh inconclusive, AmpC nodet inh 13µM
Cc1c([C@@H](C)[C@H]2NC[C@H](C)C[C@@H]2O)ccc2c1C[C@@H]1[C@H]2CC=C2C[C@@H](O)CC[C@@]21C	none
O=C(Nc1nc(-c2ccc(S(=O)(=O)N3CCCCCC3)cc2)cs1)c1cccs1	Anthrax LT inh inconclusive, AmpC nodet inh 7.9µM
CCCN1C[C@@H](CSC)C[C@H]2c3cccc4[nH]cc(c34)C[C@@H]21	Anthrax LT inh inconclusive
COc1ccc(CCNC(=O)CSc2nc(N)c(C#N)c(-c3cccs3)c2C#N)cc1OC	Anthrax LT inh inconclusive
O=C(NCCCN1CCOCC1)c1ccc(CS(=O)(=O)c2c(Cl)cccc2Cl)o1	AmpC nodet inh 3.2µM[single pt active]
COc1ccc(-n2cnc3c(sc4nccc(N(C)C)c43)c2=O)cc1	none (no result: Anthrax LT inh)
O=C(N/N=C1/C[C@@H](O)[C@@H](O)[C@@H]2[C@@H]3C(=O)N(c4cccc(Oc5ccccc5)c4)C(=O)[C@H]3CC[C@@H]12)OCc1ccccc1	none (no result: AmpC inh det, AmpC nodet inh, Prx2 Sm inh)
COc1cccc([C@H]2Oc3ccc(OC)cc3/C(=N\OC[C@@H](O)[C@@H]3O[C@@H]4OC(C)(C)O[C@@H]4[C@H]3O)[C@@H]2O)c1	none (no result: AmpC inh det, AmpC nodet inh, Prx2 Sm inh)
CCS(=O)(=O)Nc1ccc2c(c1)N(C(C)=O)c1ccccc1CC2	Anthrax LT inh inconclusive
Cc1ccc(C(=O)Nc2ccc(N3CCOCC3)cc2)cc1	none (no result: Prx2 Sm inh)
